# PLCg1 inh = PLC-gamma1 enzyme inhibitors, primary screen, biochemical, fluorescence, purified enzyme; 1-phosphatidylinositol 4,5-bisphosphate phosphodiesterase gamma-1 (Homo sapiens), P19174; fluorogenic substrate; inhibition, % at 12.2 µM; 370,000 tested, 0.84% active; AID 720700, 2013; in the data active = inhibition above about 9.5%
# ADAM17 inh = ADAM17 inhibitors, primary screen, biochemical, QFRET; Disintegrin and metalloproteinase domain-containing protein 17 (Homo sapiens), P78536; inhibition, % at 6.95 µM; AID 720648, 2013; recombinant ADAM17, EDANS/DABCYL FRET peptide cleavage; 370,000 tested, 0.83% active;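 active = inhibition above the mean of compounds lying between control limits plus 3 SD, set per campaign, cut at about 8.5% in these data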;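 note: 0% = DMSO-only wells as the low control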
# ADAM10 inh = human ADAM10 inhibitors, primary screen, biochemical, QFRET, HTS; recombinant ADAM10, EDANS/DABCYL FRET peptide cleavage, 3 h; inhibition, % at 7 µM; 370,000 tested, 0.62% active; AID 720582, 2013;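 active = inhibition above a per-campaign cutoff equal to the mean of compounds falling between control-based bounds plus 3 SD, cut at about 20% in these data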;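 note: 0% = DMSO wells while the 100% control is not disclosed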
# proKLK7 act = proKLK7 zymogen activators, primary screen, biochemical, fluorescence intensity. AID 652039, 2013. purified proKLK7, EDANS-DABCYL substrate fluorescence; 100% is mature enzyme control, 0% vehicle. 370,000 tested, 0.9% active. activation, % at 7 µM;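 active = activation above the mean of all tested compounds plus 3 SD, computed per campaign excluding outliers beyond control limits, cut at about 13% in these data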
# PLC-beta3 inh = human PLC-beta3 inhibitors, primary screen, biochemical, fluorescence | Purified PLC-beta3, fluorogenic substrate | inhibition, % at 12.2 µM | 370,000 tested, 0.18% active | AID 720704, 2013; in the data active = inhibition above about 11%;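 note: 0% = median of compound wells on plate and 100% = full blocker control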
# ADAM10 confirm = human ADAM10 inhibitors, confirmation, biochemical, QFRET, triplicate. AID 743208, 2013. 2,100 tested, 1% active. shares compounds with ADAM10 inh. ADAM10 QFRET peptide cleavage, EDANS fluorescence. inhibition, % at 6.95 µM;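 active = inhibition above about 20% chosen separately for each screening run, limit read from the data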;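 note: 0% = DMSO wells and 100% = marimastat wells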
# ADAM17 counter = ADAM17 inhibitors, counter-screen for ADAM10 exosite inhibitor project, biochemical, QFRET, high throughput; shares compounds with ADAM10 inh; 2,100 tested, 0.5% active; inhibition, % at 6.95 µM; AID 743214, 2013; ADAM17 QFRET peptide cleavage, EDANS fluorescence;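 active = mean triplicate inhibition above the solvent-only control wells' mean plus 3 SD, cut at about 12% in these data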;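 note: 0% = DMSO wells and 100% = marimastat wells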
# ADAM10 counter = ADAM10 inhibitors, counter-screen for ADAM17 exosite inhibitor project, biochemical, FRET, human ADAM10; inhibition, % at 6.95 µM; 2,900 tested, 47% active; shares compounds with ADAM17 inh; recombinant ADAM10, EDANS/DABCYL FRET peptide cleavage, 3 h;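 active = mean inhibition over the triplicate runs exceeds the activity threshold set in the earlier primary screen, cut at about 20% in these data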;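 note: 0% = DMSO wells and 100% = marimastat wells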
# ADAM17 confirm = ADAM17 inhibitors, hit retest, confirmation, biochemical, QFRET peptide cleavage; shares compounds with ADAM17 inh; recombinant ADAM17, EDANS/DABCYL QFRET peptide cleavage; inhibition, % at 6.95 µM; 2,900 tested, 65% active; AID 743257, 2014;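 active = mean inhibition across replicates above the hit cutoff set in the primary screen, cut at about 8.5% in these data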;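 note: 0% = DMSO wells and 100% = marimastat wells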
# The depositor's hits bear a star; · = no result shown. Only some compounds are listed: those with a hit (about 2.9% of all), similar ones and a draw of the others.
SMILES,PLCg1 inh,ADAM17 inh,ADAM10 inh,proKLK7 act,PLC-beta3 inh,ADAM10 confirm,ADAM17 counter,ADAM10 counter,ADAM17 confirm
COc1ccc(C(=O)Nc2ccc(Cl)c(S(=O)(=O)Nc3ccccc3OC)c2)cc1,-1,13*,21*,0,-1,4,2,40*,23*
CC(C)C[C@H](NC(=O)c1nc[nH]c1C(=O)NCC(=O)OC(C)(C)C)C(=O)OC(C)(C)C,1,13*,26*,0,2,1,0,30*,15*
O=C(COC(=O)c1ccccc1)Nc1cc(Cl)ccc1Oc1ccccc1,-2,1,4,0,-3,·,·,·,·
COc1cc(-c2nnc(SCC(=O)c3ccccc3)o2)cc(OC)c1OC,0,-3,-2,0,-3,·,·,·,·
CC1(C(=O)Nc2ccccc2)CCN1C(=O)Cc1ccc(-c2ccccc2)cc1 (stereo not given),2,4,-6,0,4,·,·,·,·
O=S(=O)(Nc1ccc2c(c1)OCCO2)c1ccc2oc3ccccc3c2c1,5,11*,24*,0,5,8,2,26*,14*
Cc1ccc(OCCN2CCC2(C)C(=O)Nc2ccc3c(c2)OCCO3)cc1 (stereo not given),1,-4,-2,0,-6,·,·,·,·
C=CCN(C(=O)Cn1c(C(=O)OC)cc2oc(C)cc21)c1ccccc1,-1,0,82*,1,-56,3,1,·,·
COC(=O)[C@]12C[C@H](CC(=O)NCC3CCCCC3)C(=O)N(Cc3ccc(Cl)cc3Cl)C1=C[C@H](C(C)(C)C)O[C@@H]2C,0,-3,-1,0,2,·,·,·,·
C=CCC[C@H](Cc1ccc(F)cc1)C(=O)OC[C@H](Cc1c[nH]c2ccccc12)NC(=O)[C@H](CC=C)CC(=O)NCCO,7,9.4*,24*,0,2,4,1,43*,22*
O=C1[C@H]2[C@@H](c3ccc(C(F)(F)F)cc3)N[C@]3(CCCN(Cc4ccc(C(F)(F)F)cc4)C3=O)[C@H]2C(=O)N1Cc1ccccc1,1,13*,31*,0,4,3,1,41*,24*
CN(Cc1ccccc1)C(=O)c1ccc(NC(=O)Cc2cccc(NC(=O)C3CCCN(C(=O)CCc4ccccc4)C3)c2)cc1 (stereo not given),8,14*,24*,2,3,3,2,24*,14*
Brc1ccc(-c2ccc3c(n2)CCCN3Cc2ccccn2)cc1,-75,-15,-71,-1,-86,·,·,·,·
CCCCCCCCCCSc1n[nH]c(N)n1,7,19*,45*,0,7,2,1,18,10*
CC(NC(=O)COC(=O)c1cc(NS(=O)(=O)c2ccc(Cl)c([N+](=O)[O-])c2)ccc1O)C1CC2CCC1C2 (stereo not given),-2,8.8*,22*,0,2,9,2,38*,17*
O=c1[nH]c(=S)[nH]c2c1C(c1cccc(C(F)(F)F)c1)OC(CCc1ccccc1)C2 (stereo not given),5,14*,27*,0,8,6,2,30*,16*
Cc1occc1C(=O)N/N=C/c1ccc(-c2ccccc2)cc1,-2,0,8,0,-10,·,·,·,·

# Screens: PubChem, The Scripps Research Institute Molecular Screening Center
